From PubChem BioAssay AID720540 (National Center for Advancing Translational Sciences (NCATS), 2013)
The whole screen tested about 1,300 compounds, of which about 460 (35%) were called active. Roughly 39% stayed inconclusive and do not appear here. Calls follow the shape of the dose curve; as a rule, active = well fitted inhibition curve with a large enough effect; inconclusive = small, poorly fitted or top-dose-only effect; inactive = flat fitted curve, though single readings scatter. Some of the results follow.

Target: Protein phosphatase EYA2 (Homo sapiens) (UniProt O00167)
Sequence (O00167 whole entry, looked up): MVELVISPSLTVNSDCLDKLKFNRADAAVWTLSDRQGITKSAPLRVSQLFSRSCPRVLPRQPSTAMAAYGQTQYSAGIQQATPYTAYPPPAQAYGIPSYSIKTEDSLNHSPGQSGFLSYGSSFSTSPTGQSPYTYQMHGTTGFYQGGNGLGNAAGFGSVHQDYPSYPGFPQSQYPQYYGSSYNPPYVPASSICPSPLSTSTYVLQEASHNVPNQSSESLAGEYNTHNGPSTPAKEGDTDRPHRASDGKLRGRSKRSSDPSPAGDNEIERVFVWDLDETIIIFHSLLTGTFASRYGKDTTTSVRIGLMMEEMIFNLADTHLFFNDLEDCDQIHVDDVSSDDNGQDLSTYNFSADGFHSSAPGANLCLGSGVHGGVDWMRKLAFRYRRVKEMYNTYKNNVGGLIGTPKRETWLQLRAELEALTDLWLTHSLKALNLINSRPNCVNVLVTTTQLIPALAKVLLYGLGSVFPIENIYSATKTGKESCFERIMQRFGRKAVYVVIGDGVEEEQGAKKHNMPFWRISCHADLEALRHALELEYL
Test: qHTS for Inhibitors of the Phosphatase Activity of Eya2: Confirmatory Assay for Cherry-picked Compounds; also: nearly all actives have a fitted effect of over 65% in size;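 as to activity change, negative = inhibition: 0% = DMSO wells and -100% = EGTA control giving full inhibition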
Settings: purified EYA2 phosphatase activity, qHTS confirmation; series mostly up to 46.1 µM; activity change, negative = inhibition: at the top concentration
Procedure, shortened: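 Eya2 (0.2 uM working solution) preincubated 10 min at room temperature with compound in pH 7.5 HEPES buffer with MgCl2, BSA, DTT. OMFP added (50 uM working solution), 10 min more; fluorescence 485/525 nm, normalized to EGTA and DMSO.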
Potency is read from the fitted curve at half-maximal effect.

Activity change, negative = inhibition, inactive:
Cc1cccc2cn[nH]c12 -0.6%, Cc1ccc(Nc2nc(N)nc(CSc3nnc(C)s3)n2)cc1 -27.8%, CC(C)[C@H](NC(=O)c1ccccc1)C(=O)NC1CCCCCCC1 -2.97%, O=S(=O)(c1ccc(Cl)s1)N1CCc2ccccc2C1 43.7%, Cn1nnnc1SCC(=O)Nc1ccc2c(c1)OCO2 -11%, Cc1ccc(NC(=O)c2cc3c(CO)cnc(C)c3oc2=Nc2cccc(C(N)=O)c2)cc1 -28.9%, COCCNC(=O)c1cccc(OC2CCN(Cc3ccc(F)cc3OC)CC2)c1 -8.43%, CCOc1cc(C(=O)NC(C)CCc2ccccc2)cc(OCC)c1OCC (stereo unspecified) 13.9%, CCC(=O)Nc1nc2c(OC)ccc(OC)c2s1 -16.5%, Cc1ccccc1-c1cnc(C(O)c2c(C)cccc2C)[nH]1 (stereo unspecified) -18.5%, Cc1nc([N+](=O)[O-])cn1CC(O)c1ccc2c(c1)OCO2 (stereo unspecified) -3.27%, O=c1[nH]c(=O)n(C2C[C@H](O)[C@@H](CO)O2)cc1C(F)(F)F (stereo partly specified) -6.54%, CCOC(=O)NNc1nncc2ccccc12 3.63%, COc1ccc(F)cc1-c1cc(NC=O)c2ncc(-c3cccc(C(F)(F)F)c3)n2c1 -24.6%, O=C(O)C1=C[C@@H](c2csc3ccccc23)C[C@@H](OCc2ccc(CO)cc2)O1 -18%, OC(COc1ccc2cc(Br)ccc2c1)Cn1ccnc1 (stereo unspecified) -19.8%, CS(=O)(=O)c1ccc(-c2nnc(NC(=O)C3=COCCO3)o2)cc1 -26%, COc1ccc(Nc2nc(N)nc(CSC(=S)N3CCCCC3)n2)cc1 -20.4%, CCSc1nc2ccccc2n1C(=O)c1ccc(S(=O)(=O)N2CCCCC2)cc1 -14%, O=C(Nc1ncc(Cc2ccccc2Cl)s1)c1ccc(-c2cccc([N+](=O)[O-])c2)o1 -23%, O=C(SCc1c(O)c2ccccc2oc1=O)c1ccccc1 -21.7%, COc1ccccc1Nc1nc(-c2ccc3c(c2)NC(=O)CO3)cs1 -3.57%, CC1=C(C(=O)N2CCOCC2)CC(CC(=O)NC(c2ccccc2)c2ccccc2)C(=O)N1Cc1ccc(C(C)(C)C)cc1 (stereo unspecified) -19%, Cc1ccc(-c2nc3ccccc3s2)cc1NC(=S)NC(=O)/C=C/c1ccco1 -3.42%, COc1ccc2nc(NC(=S)NC(=O)c3ccco3)sc2c1 -18%, O=C(NCc1ccc2c3c(cccc13)C(=O)N2)c1cccs1 -19.4%, COc1cc(NC(=O)c2cccs2)c(OC)cc1NC(=O)Nc1ccc(F)cc1 -26.5%, Cc1cc(NC(=O)c2cccs2)cc(-c2nc3ncccc3o2)c1O -12.1%, O=S(=O)(c1ccccc1)[C@@]1(c2ccccc2)C[C@@H]2ON=C(c3cccc(-c4ccccc4)c3)[C@@H]2C1 -15.7%, COc1ccccc1OCc1ccc(C(=O)Nc2cc(OC)c(OC)c(OC)c2)o1 -28.2%, CC1CN(C(=O)c2cc(S(=O)(=O)N(C)c3ccc(F)cc3)ccc2Cl)CC(C)O1 (stereo unspecified) -8.46%, CN(C)c1ccc(-c2ccnc3c2CC(C)(C(=O)NCCC(F)(F)F)O3)cc1 (stereo unspecified) -26.7%, CN1C(=O)NC(c2ccccc2)(C(F)(F)F)S/C1=C(/C#N)c1nnc(N2CCOCC2)n1-c1ccccc1 (stereo unspecified) -25.7%, O=C(CNC(=O)c1[nH]cnc1C(=O)N[C@@H](Cc1ccccc1)C(=O)OCc1ccccc1)OCc1ccccc1 -17.2%, C[C@@H](NC(=O)c1nc[nH]c1C(=O)N[C@@H](Cc1ccccc1)C(=O)OC(C)(C)C)c1ccccc1 -19.4%, CCOC(=O)c1ccc(NC(=O)c2nc[nH]c2C(=O)N[C@@H](Cc2ccccc2)C(=O)OC(C)(C)C)cc1 -19%, Cc1ccc(N=Cc2cccc(O)c2O)c(C)c1 -21.4%, CCn1cc(C(=O)N[C@@H](C)C(=O)NCCCn2ccnc2)c(=O)c2cc3c(cc21)OCO3 -9.75%, COc1ccc(-c2nc(N)ncc2-c2csc(C)n2)c(O)c1 -21.3%, COc1ccc(N(CC(=O)Nc2cccc(C(C)=O)c2)S(=O)(=O)c2ccc(NC(C)=O)cc2)cc1 -23.4%, O=C(CC(=O)c1c(F)cccc1Cl)c1ccccc1O -12.4%, CCOC(=O)N1CCC(NC(=O)c2cc3c(-c4ccccc4F)nn(C)c3s2)CC1 -14.8%, Cc1ccc(C(=O)ON=C2CCN(c3ccc([N+](=O)[O-])cc3)CC2)cc1 -23.5%, COc1ccc(N2CCN(C(c3cccs3)C(C)NC(=O)c3ccc4c(c3)OCO4)CC2)cc1 (stereo unspecified) 1.89%, N=C1/C(=C/c2ccc(-c3cccc(C(=O)O)c3)o2)C(=O)N=C2SC=C(c3ccccc3)N12 -20.3%, COc1ccc(C(=O)OCC(=O)Nc2ccc(N3CCOCC3)cc2)cc1 -5.25%, O=C(CSc1nnc(CNC(=O)c2ccccc2)o1)Nc1nccs1 -23.7%, O=c1c2ccccc2nnn1CSc1nnc(C2COc3ccccc3O2)n1-c1ccccc1 (stereo unspecified) -29.4%

Potency, active:
Cc1ccc(NC(=O)CSc2cccc3cccnc23)c(C)c1 5.36 µM, Cc1cc(OC(=O)c2ccc(Cl)cc2)cc(=O)n1C 2.39 µM, CN(C1=C(N2CCCCC2)C(=O)c2ccccc2C1=O)c1ccccc1 1.2 µM, CC(=O)Oc1cccc2c1C(=O)C1CC=CC(OC(C)=O)C1C2=O (stereo unspecified) 15.1 µM, Cc1ccc(S(=O)(=O)N2c3ccccc3-c3c(ssc3=S)C2(C)C)cc1 15.1 µM, C1=Cc2ccccc2/C1=C\c1cc[cH-]c1.[Fe+2].c1cc[cH-]c1 10.7 µM, CN1C(=O)/C(=C2\SC(=S)N(NC(=O)c3cccnc3)C2=O)c2ccccc21 9.53 µM, O=C(CSc1ccc(-c2ccccn2)nn1)N1CCCCC1 7.57 µM, Cc1ccc2cc(NC(=O)CC(CC(=O)O)c3ccccc3)ccc2n1 (stereo unspecified) 19 µM, CN(CCCc1cnc[nH]1)C(=S)NCCCN(Cc1ccc(Cl)cc1)c1ccc(Br)cn1 19 µM, Cc1ccc(-n2[nH]c(C)c(C=Nc3ccc(S(=O)(=O)Nc4nccs4)cc3)c2=O)cc1C 8.49 µM, CCc1c(C)nc(Nc2nc(C)c3ccc(OC)cc3n2)[nH]c1=O 3.79 µM, COc1ccc2c(c1)-c1c(ssc1=S)C(C)(C)N2S(=O)(=O)c1ccc(C)cc1 16.9 µM, NC(=O)c1ccc(-c2nnc(Nc3ccc(S(N)(=O)=O)cc3)c3ccccc23)cc1 13.5 µM, O=C(O)/C=C/C(=O)Nc1ccc2c(c1)C(=O)c1ccccc1C2=O 16.9 µM, O=C(NC1CC1)c1ccc2nc(-c3ccco3)c(-c3ccco3)nc2c1 13.5 µM, O=C(CSc1ccc2nnc(-c3ccccn3)n2n1)Nc1ccccc1 16.9 µM, Oc1c(Cl)cc(CN2CCOCC2)c2cccnc12 0.478 µM, COc1cc(/C=C2\C(C)=C(C#N)c3nc(N)c(C#N)c(C)c32)ccc1OCC(=O)O 16.9 µM, Nn1c(SCC(=O)Nc2ccc3c(c2)OCCO3)nnc1-c1ccccn1 21.3 µM, CCCSC1=N/C(=C\C=C\c2ccco2)C(=O)S1 9.53 µM, CC(=O)Oc1cccc(C(=O)Nc2cccc(C(=O)Nc3ccccc3C(=O)O)c2)c1 15.1 µM, COc1ccc(C(=O)Nc2ccc3c(c2)CCCN3C(=O)c2cccs2)c(OC)c1 8.49 µM, CCOc1ccc(C2C3=C(Nc4nc(N)[nH]c(=O)c42)c2ccccc2C3=O)cc1 (stereo unspecified) 2.69 µM, N#C/C(=C\c1ccc(OC(=O)c2ccccn2)cc1)C(N)=O 16.9 µM, CN(C)c1ccc(N=Nc2ccnc3ccccc23)cc1 3.38 µM, COc1ccccc1Nc1cc(C)nc2c(C)ccc([N+](=O)[O-])c12 19 µM, Cc1cccc(C)c1Nc1c(-c2ccccn2)nc2ccccn12 7.57 µM, O=C(Oc1ccc2c(c1)OCC2=O)c1ccc(Cl)cc1 2.39 µM, O=c1nc2c(O)cccn2c2c1c(=O)[nH]c1ccccc12 4.26 µM, CC(C)C(=O)NC(c1ccc(Cl)cc1Cl)c1ccc2cccnc2c1O (stereo unspecified) 5.36 µM, Nc1ccc2nc3c(=O)[nH]c(=S)[nH]c3nc2c1 6.01 µM, COc1ccc(Nc2cc3n(c(=O)n2)CCc2cc(OC)c(OC)cc2-3)c(C)c1 15.1 µM, CN(C)c1ccc(/C=C/C=C2/C=Cc3ccccc32)cc1 4.26 µM, CN(C)c1ccc(/C=C2\C(=O)/C(=C/c3ccc(N(C)C)cc3)c3ccccc32)cc1 4.26 µM, COc1cc2c(cc1OC)-c1cc(Nc3ccc(C)cc3)nc(=O)n1CC2 5.36 µM, O=C1C=C(Nc2ccccc2)C(=O)c2ccccc21 6.01 µM, N[C@@H](Cc1cnc[nH]1)C(=O)Nc1ccc2ccccc2c1 21.3 µM, NNC(=O)c1nc[nH]c1C(=O)Nc1ccccn1 8.49 µM, Cc1ccc(CN2CCN(/N=C/c3ccc(C)s3)CC2)c(C)c1 15.1 µM, Cc1ccc(C(=O)Oc2ccc(C(=S)N3CCOCC3)cc2)cc1 1.2 µM, O=C(Oc1ccc(C(=S)N2CCCCC2)cc1)c1ccccc1F 13.5 µM, CC(C)S(=O)(=O)c1cnc(-c2ccccn2)nc1N 16.9 µM, CCC(=O)NC(c1ccc(OC)c(OC)c1)c1cc(Cl)c2cccnc2c1O (stereo unspecified) 1.69 µM, Cc1c(CC(=O)NCC(=O)O)c(=O)oc2cc3occ(-c4ccccc4)c3cc12 16.9 µM, Cn1cccc1/C=N/N1CCN(Cc2cccc3ccccc23)CC1 15.1 µM, O=C(Nc1ccccc1Cl)N1CCN(c2ccc3nnc(-c4ccccc4)n3n2)CC1 6.75 µM, N#Cc1c2nc3ccccc3nc2n2cc(NC(=O)c3ccc(F)cc3)ccc12 4.26 µM
